From ChEMBL document CHEMBL4513216, “Probing the Open Global Health Chemical Diversity Library for Multistage-Active Starting Points for Next-Generation Antimalarials” (ACS Infect Dis, 2020)
The campaign covered roughly 69,000 compounds. About 8,600 (12%) showed an effect of 50% or more. The entries come from a sample that favours strong results as a whole.

What follows are molecules tested on Plasmodium berghei (assay: Screen against P. berghei liver stage (PbLuc), transformed with Luciferase, at 10uM). Settings: tested at 10 uM.
Format: functional, HepG2
With `CCc1nc(CN2CCCN(C(=O)C(CC)OC)CC2)cs1` (stereo not given) the INHIBITION was -4.94%.
`Cc1nn(CCNc2ncnc3c2NC(=O)CN3)c(C)c1Cl` showed an INHIBITION of 42.4%.
With `COC(=O)c1ccc(N2CCN(C(=O)c3cccnc3)C(C)C2)cc1` (stereo not given) the INHIBITION was 81.1%.
`CCCn1nc(C)c(CN(CCN(C)C)Cc2ccccn2)c1C` showed an INHIBITION of 13.7%.
In the case of `O=C1NCCCc2c1oc1ccc(O)c(CN3CCOCC3)c21`, the INHIBITION is reported as 58.1%.
With `Cc1noc(C(C)N(C)CC(=O)NCCc2ccc(Cl)cc2)n1` (stereo not given) the INHIBITION was -9.3%.
In the case of `CN(C)C(=O)COCC1CN(Cc2cccs2)Cc2ncn(C)c21` (stereo not given), the INHIBITION is reported as -47.8%.
In the case of `Cc1ccc(NC2CCN(C(=O)c3cscn3)CC2)nn1`, the INHIBITION is reported as -77.1%.
Work on `Fc1ccc(OCCNCCn2cccn2)cc1` yielded an INHIBITION of 0.914%.
Molecule `CN(C)C(=O)c1cn[nH]c1C1(C)CCN(c2ncccn2)CC1` has an INHIBITION of 12.45%.
`COCc1nc(C(=O)N2CCCC(n3ccnc3C(C)C)C2)cs1` (stereo not given) showed an INHIBITION of 19.5%.
With `CC(=O)N1CCCN(C(=O)CN(C)c2ccc(Cl)cn2)CC1` the INHIBITION was 22.8%.
With `COC(=O)CCN1CCC(C(=O)c2cc(F)ccc2F)CC1` the INHIBITION was 46.9%.
For `O=C(NCCOc1ncc(Cl)cc1Cl)c1cccnc1`, the INHIBITION was 19.4%.
`CCNc1ncnc2c1CN(C1CCCNCC1)C(=O)CN2C` (stereo not given) was tested, and the INHIBITION was 40%.
For `CC(=O)c1ccc(C(=O)NCc2cccnc2N2CCCC(O)C2)s1` (stereo not given), the INHIBITION was 69.7%.
`COc1ccc(CN2C[C@@H]3CN(C(=O)[C@H]4CCCO4)C[C@@H]3C2=O)cc1` gave an INHIBITION of -43%.
`CN(CCn1ccc2ccccc21)C(=O)Cc1n[nH]c(=O)[nH]1` was tested, and the INHIBITION was 5.38%.
Molecule `Cc1ccc(N2CCCC(NCc3cccc4c3OCO4)C2)nn1` (stereo not given) has an INHIBITION of 16.8%.
In the case of `c1cnn(CC2CCCN2c2ncnc3c2CCC3)c1` (stereo not given), the INHIBITION is reported as 59.7%.
For `COc1cccc(CC(=O)N2CCc3ncnc(NC(C)C)c3CC2)c1`, the INHIBITION was -4.55%.
`CCN1CCN(C)C2(CCN(Cc3ccc(C)o3)CC2)C1=O` was tested, and the INHIBITION was -93.5%.
`CC(C)Cc1nc(CN2CCOC(Cn3cccn3)C2)no1` (stereo not given) showed an INHIBITION of 28.8%.
With `Cc1ccsc1CN(Cc1ccccn1)CC(O)CO` (stereo not given) the INHIBITION was 19.7%.
Molecule `COc1ccc(-c2cc3nc([C@H](C)NC(=O)C4CC4)nn3cn2)cc1` has an INHIBITION of -5.71%.
`CNC(=O)[C@@H]1C[C@@H](N)CN1Cc1ccc2cccc(OC)c2n1` was tested, and the INHIBITION was 55.5%.
`O=C(NCC1CCCCO1)c1cc(Cn2cnc3ccccc32)[nH]n1` (stereo not given) was tested, and the INHIBITION was 31.4%.
`NCCCC(=O)NCC1(O)CCN(c2ccnc3cccnc23)C1` (stereo not given) gave an INHIBITION of 8.3035%.
`O=C(O)CSc1nccc(-c2ccc3c(c2)OCO3)n1` showed an INHIBITION of 8.51%.
Work on `CC(C)CCC(=O)N1CCN(C(C)c2nnc(CC(C)C)o2)CC1` (stereo not given) yielded an INHIBITION of 13.8%.
For `CC(CNC(=O)CCCn1cncn1)N1CCc2ccccc2C1` (stereo not given), the INHIBITION was 69.7%.
Work on `c1cc(CNc2ccc(-c3nc(C4CC4)no3)cn2)no1` yielded an INHIBITION of 1.98%.
`Cc1cc(C)nc(N2CCN(C(=O)c3ccc(C4CCCO4)s3)CC2)n1` (stereo not given) was tested, and the INHIBITION was 36.8%.
For `CCCn1c(N2CCCC2)nc2c(C)nn(C)c2c1=O`, the INHIBITION was 44.05%.
`Cc1nnc(NC(=O)CN2CCCC(c3ccn[nH]3)C2)s1` (stereo not given) was tested, and the INHIBITION was 47.1%.
Work on `COCCN1C2(CCN(Cc3nccs3)C2)c2ccccc2S1(=O)=O` (stereo not given) yielded an INHIBITION of 14.8%.
With `c1cc(CN2CC[C@H]3O[C@@H](COCC4CCOCC4)CC[C@H]32)ccn1` the INHIBITION was 52%.
Molecule `O[C@H]1[C@H](n2cc(-c3ccccn3)nn2)c2ccccc2C12CCNCC2` has an INHIBITION of -110%.
`CC(C)(C)OC(=O)NC(C)(C(N)=O)c1cccc(Cl)c1` (stereo not given) showed an INHIBITION of 65.6%.
In the case of `CS(=O)(=O)CCC(=O)Nc1cc(F)ccc1OCC1CCCO1` (stereo not given), the INHIBITION is reported as -14%.
`CC(=O)N1CCCC(c2nccnc2-c2ccc(CO)cc2)C1` (stereo not given) was tested, and the INHIBITION was 20.2%.
Work on `CCc1n[nH]c(C2CN(Cc3nnc(C4CC4)o3)CCO2)n1` (stereo not given) yielded an INHIBITION of 13.3%.
Work on `NC(=O)C1CCN(C(=O)NC(Cc2ccccc2)C(F)(F)F)CC1` (stereo not given) yielded an INHIBITION of -82.2%.
With `Cc1cc(Nc2cnccn2)cc(C2CCCNC2)n1` (stereo not given) the INHIBITION was 19.5%.
In the case of `O=C(N1CCCO1)[C@@]12CCO[C@@H]1CCN(Cc1ccc(F)cc1)C2`, the INHIBITION is reported as -47.8%.
For `Cc1cccc(-c2nccn2C2CC(=O)N(C(C)C)C2)n1` (stereo not given), the INHIBITION was 25.9%.
`Cc1nc(CN2CCCC(Cn3cncn3)C2)nc2ccccc12` (stereo not given) was tested, and the INHIBITION was 29.95%.
Molecule `CN(Cc1ccccc1)CC(O)Cn1cnc2ccsc2c1=O` (stereo not given) has an INHIBITION of 56.6%.
For `COCCSCC(=O)NC1(c2cccc(Br)c2)CC1`, the INHIBITION was 54.4%.
Work on `Cc1nc(NCC2CC2)nc2c1COCC21CCN(C(=O)NC(C)C)C1` (stereo not given) yielded an INHIBITION of 29.9%.
In the case of `CCOCC1(CNCc2cc(O)c3cc(C)ccc3n2)CC1`, the INHIBITION is reported as 35.4%.
In the case of `CN1CCC(NC(=O)c2cc(Cl)cc(Br)c2O)C1=O` (stereo not given), the INHIBITION is reported as 24.4%.
In the case of `CN(C)CCN1C(=O)CCC12CCCN(C(=O)N(C)C)CC2` (stereo not given), the INHIBITION is reported as 9.97%.
`COc1ccc(C(=O)CCC(=O)NCc2c(C)noc2C)cc1F` showed an INHIBITION of 64.1%.
`Cc1cccc(OCCC(=O)N2CCCN(C(N)=O)CC2)c1C` showed an INHIBITION of 15.5%.
Molecule `CC(C)c1ncc2c(n1)CN(CCCc1nc3ccccc3o1)CC2` has an INHIBITION of 40.9%.
In the case of `CC(NC(=O)NCC1(c2ccc(F)cc2)CC1)c1nncn1C` (stereo not given), the INHIBITION is reported as 31.9%.
Molecule `Cc1cc(C)c(CNC(=O)N(C)Cc2ccc3c(c2)OCO3)c(=O)[nH]1` has an INHIBITION of 51.1%.
In the case of `CN(Cc1cc(C2CC2)[nH]n1)C(=O)c1cnn2ccn(C)c12`, the INHIBITION is reported as 14.9%.
`COc1ccc(C(C(=O)O)N(C)Cc2ccon2)cc1Cl` (stereo not given) showed an INHIBITION of -23.5%.
In the case of `CC(c1cccs1)N(C)Cc1cnc(-c2ccccn2)nc1` (stereo not given), the INHIBITION is reported as 66.5%.
`CN(C)CCCNC(=O)c1nnsc1-c1ccccc1` gave an INHIBITION of 15.9%.
Work on `c1ccc(CN2C[C@@H]3OCCN(c4ncccn4)[C@@H]3C2)nc1` yielded an INHIBITION of 38.1%.
For `Clc1cccc(N2CCC(NCc3ncc[nH]3)C2)c1` (stereo not given), the INHIBITION was 34.1%.
`O=C(C1CCC1)N1CCO[C@H]2[C@H](OCCCn3cccn3)CC[C@@H]21` was tested, and the INHIBITION was -47.8%.
Work on `Cc1cccnc1NCCNC(=O)C1CCN(Cc2ccco2)CC1` yielded an INHIBITION of 48.4%.
`Cc1cc(C)c2c(OCC(=O)NCC(O)C(F)(F)F)nn(C)c2n1` (stereo not given) was tested, and the INHIBITION was -23.4%.
`O=C(CCc1cccs1)Nc1ccnn1C1CCS(=O)(=O)C1` (stereo not given) showed an INHIBITION of 22.6%.
With `Cc1noc([C@]23COC[C@H]2CN(C(=O)N2CCCC2)C3)n1` the INHIBITION was 15.8%.
Molecule `c1ccc(Cc2nnc(CN3CCCCC3Cn3cncn3)o2)cc1` (stereo not given) has an INHIBITION of 24%.
`Fc1ccccc1CN1CCCC2(CCN(c3ncccn3)CC2)C1` was tested, and the INHIBITION was 30.3%.
`CN(C)c1cc(CNC(=O)c2cnccn2)ccn1` gave an INHIBITION of -6.14%.
Work on `CC(=O)N1CC[C@H]2OCC[C@@]2(C(=O)NCCc2ccccn2)C1` yielded an INHIBITION of 3.81%.
`Cc1cc(Br)cnc1NCCN1CCC(N(C)C)CC1` was tested, and the INHIBITION was 64%.
`FC(F)CN1CCC(NCc2ccc(-n3cccn3)nc2)CC1` gave an INHIBITION of 48.2%.
With `COc1ccccc1N1CCN(C(=O)CCn2ccnc2C)CC1(C)C` the INHIBITION was 6.31%.
Molecule `Cc1ccnc(N2Cc3cnn(Cc4ccc(F)cc4)c3C2)n1` has an INHIBITION of 39.1%.
`COCCCN(Cc1ccc(F)cc1Cl)C1CCS(=O)(=O)C1` (stereo not given) gave an INHIBITION of 34.9%.
With `Cc1cc(C)nc(CN2CCOC(c3ccc(Cl)cc3)C2)n1` (stereo not given) the INHIBITION was 41.5%.
`O=S(=O)(C1CC1)N1C[C@H]2CCC[C@@]2(COc2ccccn2)C1` gave an INHIBITION of 0.79%.
For `Cc1cnc(N2CCN(C(C)C(N)=O)CC2)nc1` (stereo not given), the INHIBITION was 19%.
In the case of `Cc1cc(C)n(CC2CCCN2C(=O)CCc2nccs2)n1` (stereo not given), the INHIBITION is reported as 31.1%.
Work on `O=C(O)c1ccccc1C1CCN(C2CCN(c3ccccc3)CC2)C1` (stereo not given) yielded an INHIBITION of 35.1%.
In the case of `CC(C)Nc1ncnc2c1CCN(C(=O)CC1CCCC1)CC2`, the INHIBITION is reported as 18.3%.
`O=C1CC2(CCN(c3nncs3)C2)CN1c1cccc(F)c1` (stereo not given) showed an INHIBITION of -6.3%.
`Cn1cnc(S(=O)(=O)NCC(O)c2ccc3c(c2)CCO3)c1` (stereo not given) showed an INHIBITION of 25.3%.
Work on `CC(C)Cc1noc(CN(C)c2cc(C(C)C)nc3ccnn23)n1` yielded an INHIBITION of 23.5%.
Molecule `Cc1ccc(C(CNCc2cccnc2)N2CCOCC2)s1` (stereo not given) has an INHIBITION of 42.3%.
`CCCN1CCC(CC(=O)N(C)C(C)c2cncs2)CC1` (stereo not given) showed an INHIBITION of 6.33%.
`Cc1cnc(C(=O)N2C[C@@H]3[C@@H](C2)OCC(=O)N3CC2CCCC2)cn1` was tested, and the INHIBITION was -18.5%.
For `CN(C)CC1(O)CCCN(C(=O)Cc2ccc(Cl)c(Cl)c2)C1` (stereo not given), the INHIBITION was 52.2%.
Molecule `CCC(Oc1ccccc1)c1nn2c(CN(CC)CC)nnc2s1` (stereo not given) has an INHIBITION of -31.7%.
With `COC1CN(C(=O)C2CC2)CCC(=O)N(C)c2ccccc21` (stereo not given) the INHIBITION was 29%.
For `COc1cccc(S(=O)(=O)CCNC2CCc3ncnn3C2)c1` (stereo not given), the INHIBITION was 41.2%.
For `COc1cccc2c1CCCCN2C(=O)c1oc(C)nc1C`, the INHIBITION was 53.7%.
Work on `Cn1cc(CN2CCc3nc(-c4ccccn4)nc(O)c3C2)cn1` yielded an INHIBITION of 52.3%.
Work on `COc1ccc(NC(=O)c2cnc(C3CCN(C(C)=O)C3)nc2C)cc1` (stereo not given) yielded an INHIBITION of 25.55%.
With `O=C(NCCc1ccc(F)cc1)NC1CCCc2c1cnn2CCO` (stereo not given) the INHIBITION was 18.3%.
`COc1cccc(N2CCC(CNCc3cccc(C#N)c3)C2)c1` (stereo not given) was tested, and the INHIBITION was 26.4%.
In the case of `Cn1ccnc1CN1CCOC(Cc2ccccc2)C1` (stereo not given), the INHIBITION is reported as 0.696%.
